VP16 counter: inhibits Gal4-VP16 luciferase reporter, ROR gamma counter-screen; Drosophila S2 Gal4-VP16 UAS-luciferase, luminescence, 20 h; Potency, µM (top dose mostly 53.6 µM), inactives show top-dose activity, negative = inhibition, usual class: inhibitors; 3.5% of 310,000 active; AID 2546;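 also: Gal4-VP16 expression switched on by copper sulfate through the metallothionein promoter; potency is read from the fitted curve at half-maximal effect; nearly all actives have a fitted effect of over 50% in size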
RORgamma inh: ROR gamma (mouse) transcription inhibition; P51450; Drosophila S2 Gal4-RORgamma UAS-luciferase reporter, 20 h; 5.4% of 310,000 active; Potency, µM (highest dose often 53.6 µM), for inactives: top-dose activity change, negative = inhibition, most hits filed as inhibitors; also: potency is read from the fitted curve at half-maximal effect; nearly all actives have a fitted effect of over 60% in size
Target sequence (P51450 whole entry, looked up, the tested form may be a part): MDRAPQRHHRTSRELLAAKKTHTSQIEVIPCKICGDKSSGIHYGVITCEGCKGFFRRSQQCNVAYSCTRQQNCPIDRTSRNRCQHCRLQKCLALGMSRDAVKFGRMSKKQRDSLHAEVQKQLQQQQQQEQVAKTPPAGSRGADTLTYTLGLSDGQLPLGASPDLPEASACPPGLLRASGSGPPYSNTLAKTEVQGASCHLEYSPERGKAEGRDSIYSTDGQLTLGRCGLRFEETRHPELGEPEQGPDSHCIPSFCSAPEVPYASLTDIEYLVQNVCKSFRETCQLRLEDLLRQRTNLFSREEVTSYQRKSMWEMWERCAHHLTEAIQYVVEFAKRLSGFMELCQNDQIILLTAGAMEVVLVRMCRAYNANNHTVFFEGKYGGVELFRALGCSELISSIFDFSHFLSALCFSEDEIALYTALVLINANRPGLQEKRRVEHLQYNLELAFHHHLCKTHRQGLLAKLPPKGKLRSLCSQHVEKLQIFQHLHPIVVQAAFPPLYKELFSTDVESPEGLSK
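Read-out: Photinus luciferase luminescence; inhibitors lower reporter signal. Insect Schneider cells with Gal4-ROR gamma fusion under metallothionein promoter, UAS reporter; 700 uM final copper sulfate induction, 20 hr, ambient temperature.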
LDHA inh: blocks human lactate dehydrogenase A | P00338 | purified LDHA, NADH/diaphorase-resazurin fluorescence; hits give low values | activity change, % (values are at about 110 or 230 µM) | 0.15% of 480,000 active | AID 1347041; in the data active = activity change below about -30%; inconclusive = mostly about -25% to -30%;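 also: plate controls were DMSO wells for no effect and wells without enzyme for full effect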
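Remaining NADH was detected by diaphorase (0.133 mg/mL) converting 37 µM resazurin to fluorescent resorufin, read at 0 and 20 minutes. The preceding 5-minute room-temperature reaction used 2 nM LDHA, 0.2 mM sodium pyruvate and 0.06 mM NADH at pH 7.4.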
TDP1 cell noCPT: qHTS for Inhibitors of human tyrosyl-DNA phosphodiesterase 1 (TDP1): qHTS in cells in absence of CPT. Potency, µM (series often up to 46.2 µM), for inactives: top-dose activity change, negative = growth inhibition, hits mostly inhibitors. 15% of 420,000 active. DT40 Tdp1-/- hTDP1 cells, no CPT, ATP luminescence, 48 h; also: potency is read from the fitted curve at half-maximal effect; nearly all actives have a fitted effect of over 55% in size
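Luminescent ATP content (CellTiter-Glo) served as the growth readout. Knockout chicken DT40 cells expressing human TDP1 were exposed to compounds without camptothecin for a minimum 48 hr at 37 °C.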
DT40 TDP1 CPT: growth inhibition of DT40 Tdp1-/-;hTDP1 cells with camptothecin (screen for TDP1 inhibitors); Potency, µM (top dose mostly 46.2 µM), for the others: at the highest dose activity change, negative = growth inhibition, actives largely listed as inhibitors; chicken DT40 Tdp1-/-;hTDP1 cells + 20 nM CPT, ATP luminescence, 48 h; 12% of 420,000 active; AID 686979; also: potency is read from the fitted curve at half-maximal effect; nearly all actives have a fitted effect of over 55% in size
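Cell growth measured by CellTiter-Glo luminescence after a minimum 48 h, 37 C compound exposure with 20 nM CPT in Tdp1-knockout DT40 cells stably expressing hTDP1, seeded 400/well; qHTS titration format.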
IL1B secr inh: inhibitors of inflammasome signaling (IL-1 beta secretion). 4.7% of 360,000 active. THP-1 LPS/ATP IL-1B secretion, AlphaLISA, 16 h; hits give low values. activity change, % at 57.5 µM; in the data active = activity change below about -50%; inconclusive = mostly about -30% to -49%
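THP-1 cells pretreated 1 hr with compounds (up to 57.5 uM final), then stimulated with LPS (250 ng/mL final) plus ATP (1.25 mM final); secreted IL-1B measured by AlphaLISA after 16 hr, decreased signal indicating inhibition.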
* = called active by the depositor; i = inactive; ? = inconclusive; nt = no result shown. This is a sample that favours compounds with a hit; in the whole collection about 18% have one here. Unless noted, calls follow the shape of the dose curve; as a rule, active = well fitted curve in the direction sought with a large enough effect; inconclusive = small, poorly fitted or top-dose-only effect, or another doubt; inactive = no such curve, though single readings can be large; an effect the other way counts as inactive or inconclusive. Unless noted, % is scaled to controls: 0 for no effect and ±100 for the full control effect.

SMILES	VP16 counter	RORgamma inh	LDHA inh	TDP1 cell noCPT	DT40 TDP1 CPT	IL1B secr inh
CCN(CC)S(=O)(=O)c1ccc(C)c(NC(=S)Nc2cc(S(=O)(=O)N(CC)CC)ccc2C)c1	nt	nt	9.9	nt	nt	nt
O=C(COc1c(Br)cc(Br)c2cccnc12)N1CCc2ccccc2C1	7.94µM*	5.62µM*	8.4	?	?	11.2
O=S(=O)(c1ccc(Cl)cc1)c1nc(-c2ccccc2Br)oc1NCc1ccccc1	nt	nt	0.4	13µM*	?	nt
O=C(COc1ccc2c(c1)CCC2)NC1CCS(=O)(=O)C1 (stereo unspecified)	nt	nt	0.8	nt	nt	nt
CN(C)/C=N/c1nc(-c2ccc3c(c2)OCO3)cs1	-15.7%	17.9%	-2.2	-14.3%	0.6%	-17.9
Cc1sc2nc(SCc3noc(C(C)(C)C)n3)n(C)c(=O)c2c1C	nt	nt	5.5	nt	nt	nt
CC(=O)c1cccc(NC(=O)c2ccc3nc(C(C)C)oc3c2)c1	nt	nt	-10.7	16.4µM*	?	nt
CNc1nc(Nc2ccc(C)cc2C)c2sccc2n1	nt	nt	-6.0	16.4µM*	13µM*	0.0
COc1cc(C)ccc1S(=O)(=O)N1CCN(C23CC4CC(CC(C4)C2)C3)CC1	-13.1%	-6.1%	0.8	16.4µM*	?	-5.6
CCCCCSc1nc2c(c(=O)[nH]c(=O)n2C)n1CCC	nt	nt	2.2	nt	nt	nt
O=C(N/N=C/c1cccc([N+](=O)[O-])c1)c1ccc(Br)cc1	-6.0%	-3.9%	-19.6	-4.9%	8.0%	-29.9
COc1ccc(OC)c(Nc2ncnc3sc(-c4ccccc4)cc23)c1	-2.3%	15.3%	-5.4	?	?	27.8
CC(=O)/C(=N\Nc1ccc(Cl)cc1)Sc1nnc(-c2ccccc2)n1-c1ccccc1	6.31µM*	6.31µM*	-0.2	?	?	-15.4
Cn1cc(-c2nc(COc3cccc4c3OC(C)(C)C4)cs2)cn1	nt	nt	0.0	nt	nt	nt
COc1ccc(NC(=O)Cn2c(=O)oc3cc(S(=O)(=O)NC4CCCC4)ccc32)cc1OC	nt	nt	-10.8	20.6µM*	?	nt
CCOc1cc(CNc2ccc(S(N)(=O)=O)cc2)ccc1OCC(=O)NC(C)(C)C	-4.4%	-0.9%	-5.5	?	-22.6%	0.0
CC(NC(=O)c1ccc(-c2ccco2)cc1)c1ccccc1 (stereo unspecified)	nt	nt	1.2	nt	nt	nt
O=[N+]([O-])c1ccc(NN=Cc2cccc3ccccc23)cc1	nt	nt	-9.1	?	?	-12.2
CCCC(=O)NC(=S)Nc1ccccc1C(F)(F)F	?	7.94µM*	-6.6	-14.6%	-10.8%	21.4
Cc1ccc(-c2nc(CS(=O)(=O)CC(=O)N3CCc4ccccc43)c(C)o2)cc1	nt	nt	10.1	nt	nt	nt
CCCCn1c(=O)c2oc3ccccc3c2n(CC(=O)Nc2cc(C)ccc2C)c1=O	nt	nt	-0.1	11.6µM*	11.6µM*	nt
CCCNC(=O)c1cc(C2CCCN(S(=O)(=O)c3cccc4cccnc34)C2)on1 (stereo unspecified)	nt	nt	-7.0	?	16.4µM*	22.8
CCOc1cc(CN2CCCC(C(=O)c3cccc(C(F)(F)F)c3)C2)ccc1O (stereo unspecified)	-4.7%	1.2%	-5.1	25.9µM*	?	-2.8
CC(NCC(O)COCCC12CC3CC(CC(C3)C1)C2)c1ccccc1 (stereo unspecified)	?	12.6µM*	0.0	14.6µM*	6.51µM*	-98.4*
c1csc(-c2ccc3ccccc3n2)c1	18.2%	-8.4%	2.9	-33.9%	-8.4%	16.2
SMILES	VP16 counter	RORgamma inh	LDHA inh	TDP1 cell noCPT	DT40 TDP1 CPT	IL1B secr inh
Cc1nc(NC(=O)CSc2nc3cccnc3n2Cc2ccccc2)sc1C	?	12.6µM*	-5.2	?	?	-20.9
CCOC(=O)c1ccccc1NC(=O)CSc1ccc(-c2sc(-c3ccccc3)nc2C)nn1	nt	nt	-10.4	18.4µM*	?	nt
CCC(C)C(=O)Nc1nc2ccc(OC)cc2s1 (stereo unspecified)	-16.4%	-1.7%	-2.8	16.4µM*	?	-2.8
CC(C)Oc1ccc(CNC(=O)c2cccc(NC(=O)N3CCSc4ncccc43)c2)cc1	nt	nt	-4.9	20.6µM*	?	nt
CC1(O)CC(c2ccc(Cl)cc2)=NN1C(=O)c1ccc([N+](=O)[O-])cc1 (stereo unspecified)	?	?	-7.1	18.4µM*	20.6µM*	-88.5*
O=C(COc1c(Br)cc(Br)c2cccnc12)N1CCCCC1	?	10µM*	2.9	?	-23.3%	-6.2
CC1(C2CC2)NC(=O)N(CC(=O)Nc2cnc3ccccc3c2)C1=O (stereo unspecified)	nt	nt	2.0	nt	nt	nt
CCOc1ccc(CNC(=S)N/N=C/c2cccnc2)cc1	?	7.94µM*	-4.0	-1.8%	?	0.0
CC(C)(C)CC(C)(C)NC(=S)Nc1ccc2nc(-c3ccccn3)c(-c3ccccn3)nc2c1	?	7.08µM*	21.4	?	?	-15.7
O=C(Nc1c(-c2ccccc2)nc2sccn12)c1cccc(S(=O)(=O)N2CCOCC2)c1	nt	nt	3.1	nt	nt	nt
Cc1cccc(NC(=O)COC(=O)c2n[nH]c(=O)c3ccccc23)c1	nt	nt	-8.8	nt	nt	nt
COc1cc(/C=N/Nc2nc(C)nc3c2cnn3-c2ccccc2)ccc1O	-5.7%	4.5%	-7.3	2.91µM*	2.91µM*	-99.7*
CCc1ccc(NC(=O)c2cc(=O)c3ccc(C)cc3o2)cc1	nt	nt	8.8	nt	nt	nt
CCn1cc(S(=O)(=O)Nc2cc(Cl)cc(Cl)c2)cn1	nt	nt	-0.4	nt	nt	nt
O=C(O)C/C(=C/c1cccc(Br)c1)c1nc2ccccc2s1	nt	nt	-1.6	nt	nt	nt
Cc1ccc(-c2ccc(CN3C(C)C(=O)N(Cc4cn(Cc5ccco5)nn4)CCS3(=O)=O)cc2)cc1 (stereo unspecified)	nt	nt	-11.5	?	?	-9.7
CCOc1c(Br)cc(/C=C(/C#N)C(=O)OCCOC)cc1OC	nt	nt	-0.7	nt	nt	nt
CCCN1CCN(c2nc3c(c(=O)[nH]c(=O)n3C)n2Cc2ccccc2)CC1	nt	nt	-3.1	nt	nt	nt
CC(C)(C)CC(C)(C)NCC(O)COc1c(F)cc(Br)cc1F (stereo unspecified)	-15.5%	-32.2%	2.3	23.1µM*	?	?
COc1cccc(NC(=O)c2ccc(CN3CCc4ccccc4C3)cc2)c1	26.0%	36.6%	-4.9	?	16.4µM*	?
Cc1ccc(C)c(NC(=O)c2cc(S(=O)(=O)NCCc3ccccc3)ccc2F)c1	nt	nt	3.2	?	23.1µM*	nt
O=C(COc1ccc(Cl)cc1)N1CCN(c2ccc([N+](=O)[O-])c(N3CCCCC3)c2)CC1	-7.4%	39.2%	-0.1	?	?	-21.5
O=c1[nH]nc(SCc2ncc(-c3ccccc3)o2)n1CCc1ccccc1	nt	nt	-10.2	nt	nt	nt
Cc1ccc(NS(=O)(=O)c2ccc3c(c2)n(C)c(=O)n3C)cc1C	-22.4%	?	-5.0	20.6µM*	16.4µM*	152.2
